Experimental data published in the supplement of paper PMC6555819.

Assays:
Assay in all cases: PBM binding z-score (relative to random genomic background probes); higher = stronger binding; sequences stand for … in GC…GCGATTGACAGCGTAGAATGAAGG
[1] = tested on: FXR:RXRa (NR concentration 270 nM, RXRa partner concentration 90 nM)
Outline: (§1)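 Binding z-scores take random background probes as their reference. They come from custom Agilent 4×180K protein-binding microarrays incubated 1 h with ligand-free nuclear receptor dimers, with antibodies against each partner (one per run) detecting binding. Scanned fluorescence was regression-normalized.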

[2] = tested on: LXRa:RXRa (NR concentration 270 nM, RXRa partner concentration 90 nM)
Outline: as §1

[3] = tested on: LXRa homodimer (NR concentration 270 nM)
Outline: as §1

[4] = tested on: LXRb:RXRa (NR concentration 270 nM, RXRa partner concentration 90 nM)
Outline: as §1

[5] = tested on: LXRb homodimer (NR concentration 270 nM)
Outline: as §1

[6] = tested on: PPARa:RXRa (NR concentration 270 nM, RXRa partner concentration 90 nM)
Outline: as §1

[7] = tested on: PPARg:RXRa (NR concentration 180 nM, RXRa partner concentration 90 nM)
Outline: as §1

[8] = tested on: PPARg:RXRa 270nM:90nM, anti-RXR (NR concentration 270 nM, RXRa partner concentration 90 nM)
Outline: as §1

[9] = tested on: PPARg:RXRa 30nM:10nM, anti-RXR (NR concentration 30 nM, RXRa partner concentration 10 nM)
Outline: as §1

[10] = tested on: PPARg:RXRa 90nM:30nM, anti-RXR (NR concentration 90 nM, RXRa partner concentration 30 nM)
Outline: as §1

Sequence | PBM binding z-score [1] | PBM binding z-score [2] | PBM binding z-score [3] | PBM binding z-score [4] | PBM binding z-score [5] | PBM binding z-score [6] | PBM binding z-score [7] | PBM binding z-score [8] | PBM binding z-score [9] | PBM binding z-score [10]
CGCCCAAGGTCATAGGAGGTCAGTGAAGACAGAT | 7.29 | 7.31 | 4.78 | 6.09 | 0.731 | 5.8 | 5.24 | 5.41 | 2.05 | 4.11
CCTACTGGGCCATCAAGTCATTGATATCAACGTT | -0.198 | -0.233 | -0.0812 | 0.373 | -0.319 | 1.02 | 0.723 | 1.67 | 0.283 | 0.805
TCATATAGGTAAATGCTAGGTTAAAGTCCGATCT | 1.18 | 1.82 | 1.14 | 1.05 | 0.0487 | 1.7 | 0.987 | 2.22 | 3.48 | 2.87
CCTACTGAGCCAAGGTCATTGATCAGTCAAAGCA | 3.46 | 3.43 | 1.43 | 3.3 | 0.637 | 3.61 | 0.656 | 1.62 | 0.331 | 0.858
CCGTCTGGGGCAAAGGTTACCATACTCAGTACGA | 1.5 | 1.57 | -0.23 | 2.15 | -0.982 | 4.92 | 10.4 | 8.97 | 9.6 | 10.6
TCATATAAGTAAAGGTGAAAGTCGAACGATATGA | 1 | 1.25 | -0.151 | 1.26 | -0.205 | 2.77 | 1.98 | 2.93 | 3.99 | 3.46
TGTCAAAGTTCAAAGGTAAGGTAAGTATCCACAC | 7.21 | 6.56 | 4.78 | 4.45 | 1.75 | 5.46 | 8.72 | 7.6 | 5.24 | 7.45
AGAACGAGGCCACGCTGAGTTGATAGCAGAGTAG | 0.0545 | -0.515 | -0.521 | -0.809 | -0.992 | 0.356 | 0.903 | 0.196 | -0.0987 | 0.189
ATCTCTAGGTAACAAAGTTCAGTGAATGCCGAAC | 0.948 | 1.9 | 2.1 | 1.27 | 0.958 | 2.12 | 2.01 | 3.09 | 1.01 | 2.42
ATCTCTAGGTAAAAGTTCAGTGATTCCCGAGGAT | 0.618 | 1.07 | 1.4 | 0.613 | 0.691 | 4.08 | 7.48 | 7.11 | 7.32 | 8.09
ACTCTGAGGACAAAGGTCAGAGCTACGCCAGTGA | 4.52 | 4.08 | 1.44 | 3.34 | 0.531 | 4.76 | 7.44 | 7 | 5.4 | 6.74
ATCTCGAGGTAAGACTCAGTTCAGTGAAGAACGC | 0.0769 | -0.0595 | -0.0445 | -0.053 | -0.194 | 0.0746 | 0.0104 | -0.287 | -0.212 | -0.236
TCTTGTAGATCAATGGTTAAGAAAGCCGAAGCCT | 0.494 | 0.359 | -0.126 | -0.0354 | -0.123 | 0.608 | 0.23 | 2.48 | 3.07 | 2.99
GCAGACAGGTGAAACGCAGGTAACTCGGGGTGGC | -0.13 | 0.49 | -0.695 | 0.134 | -0.553 | 0.89 | 0.313 | 0.104 | -0.699 | -0.194
ACTGTTAGTTGACTTAGGGCAACCGATACGACGC | 0.539 | 0.575 | 0.206 | 0.367 | 1.15 | 0.0221 | 0.731 | 0.221 | 0.105 | -0.111
TTACCAAGGTGAGGGTCGTTGATCCCTCTGTAGA | 1.32 | 0.898 | -0.621 | 0.915 | -0.774 | 1.88 | 0.82 | 2.03 | 0.53 | 1.46
ATACCAAGGCGATCGTGAGGTCGTTGATACTAAC | 0.659 | 0.195 | 0.46 | 0.571 | -0.375 | 0.703 | 0.16 | -0.337 | -0.383 | -0.191
CCTCAGAGGACAGAAGGTCAGAGCTGTCCGCTTT | 1.31 | 1.63 | -0.13 | 1.24 | -0.707 | 2.19 | 0.358 | 0.634 | -0.132 | 0.513
TAGCCTAGGACATTCAGGGGCCAGTATAGAAAGC | -0.499 | -0.54 | -0.456 | -0.243 | -0.646 | -0.572 | 0.256 | -0.544 | -0.505 | -0.409
ACTATTAGTTGAGACGAGGGCAACCGTTAGGTTG | 0.584 | 0.15 | 0.0603 | -0.161 | 0.0285 | 0.115 | 0.198 | -0.206 | -0.415 | -0.374
ATACCAAGGTGATCCTGAGGTCGTTGATACTAAC | 2.37 | 2.1 | 0.935 | 1.98 | 0.354 | 2.1 | 0.744 | 0.547 | 0.147 | 0.197
TCCCGGAGGACACGAAAGGTCAGAGCTCGACATC | 3.13 | 3.95 | 2.89 | 2.93 | -0.374 | 3.45 | 1.51 | 2.59 | 2.05 | 2.49
CCTTACGGGTCACTGACAGATTATAGCATTTGGA | 5.42 | 3.4 | 0.418 | 3.31 | 0.248 | 5.28 | 4.31 | 4.42 | 1.59 | 3.46
TCGAGTAGGTTAGTCGGGGCATTTAGCCAACATA | 0.338 | 0.346 | -0.167 | 0.722 | -0.677 | 0.819 | -0.0847 | 0.976 | 1.17 | 1.04
